# Source: PubChem
# OvCa metastasis = blocks SKOV3ip1 adhesion and invasion in omental model; SKOV3ip1-GFP adhesion/invasion on 3D omental model, fluorescence; Potency, µM (top dose mostly 45.8 µM), most hits filed as inhibitors; 46,000 compounds, 0.1% hits; note: nearly all actives have a fitted effect of over 65% in size
#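 A 3D layer of primary human omental fibroblasts, mesothelial cells, fibronectin and collagen I, grown 48 hr, received SKOV3ip1-GFP cells in serum-free medium plus compounds at 0.36-46 umol/L. After 2 hr RT and 16 hr 37 C, fixed adherent GFP cells were counted; normalized to DMSO and tomatine.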
# p53null 39C kill = p53 null cell cytotoxicity, nonpermissive temperature; H1299 p53-null (neo) cells, 39C, ATPlite viability, 24 h; Potency, µM (titrated, usually from 46.1 µM), actives largely listed as cytotoxic; 55,000 compounds, 0.97% hits; note: nearly all actives have a fitted effect of over 50% in size
#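 Cells seeded at 600/well, 37C overnight. Compound added (up to 46 uM), plates shifted to 39C for 24 hr. ATPlite added, luminescence read after 20 min at room temperature.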
# pS6 MEF inh = mTORC1 pathway inhibition measured by phospho-rpS6 | 44,000 compounds, 0.78% hits | Tsc2-/- p53-/- MEF, phospho-rpS6 immunofluorescence/PI, 24 h | Potency, µM (titrated, usually from 38.3 µM), most hits filed as inhibitors; note: nearly all actives have a fitted effect of over 50% in size
#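 Read-out: phospho-S6 Alexa-488 intensity over PI intensity per well, scored as % active cells using thresholds from rapamycin (7.5 nM) and DMSO controls. Tsc2-/-, p53-/- MEFs exposed to compound for 24 h; PI cell count recorded as viability.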
# p53null 32C kill = selectivity test: cytotoxicity in p53 null cells, permissive temperature; H1299-neo p53 null cells, ATP luminescence, 24 h, 32C; Potency, µM (top dose mostly 46.1 µM), most hits filed as cytotoxic; 55,000 compounds, 0.62% hits; AID 903; note: nearly all actives have a fitted effect of over 55% in size
#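 H1299-neo (p53-null) cells, 600/well, were pre-incubated overnight at 37C, then exposed to compounds at up to 46 uM for 24 hr at 32C. Viability was measured as ATP content by luminescence, and AC50 values came from Hill fits.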
# S16 F2sN tox = S16 Schwann cell cytotoxicity. S16 Pmp22-F2sN Schwann cells viability, CellTiter-Glo, 24 h. Potency, µM (doses to about 57.5 µM), hits mostly cytotoxic. 43,000 compounds, 0.48% hits; note: nearly all actives have a fitted effect of over 65% in size
#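 Luminescence from CellTiter-Glo, read by CCD camera after a 15 min room-temperature incubation, served as the viability signal. Reporter Schwann cells (S16 Pmp22-F2sN) had been treated with pin-transferred compounds for 24 h at 37C.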
# PMP22 txn prim = modulators of PMP22 gene transcription in S16 Schwann cells; S16 Pmp22-F2sN Schwann cells (luciferase reporters placed in the Pmp22 gene), FLuc/NLuc coincidence luminescence, 24 h; Potency, µM (highest dose often 57.5 µM), actives largely listed as inhibitors; 43,000 compounds, 2% hits; active = clear falling dose curves in both reporters; inconclusive = both reporters move, but less clearly or upward; inactive = either reporter flat; the % is the NLuc reporter signal
#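 Reporter cells (S16 Pmp22-F2sN, 500–1,000 per well) exposed to compounds for 24 h, 37C, 5% CO2; lysis with FLuc read after 10 min, then Stop&Glo and NLuc read after 10 min.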
# NLuc saturating = counter-screen for PMP22 expression modulators: NanoLuc inhibition, saturating substrate | Potency, µM (highest dose often 57.5 µM), actives largely listed as inhibitors | AID 1508638 | Secreted NLuc enzyme (filtered S16 cell medium), Nano-Glo luminescence | 690 compounds, 4% hits | shares compounds with PMP22 txn prim
# NLuc Km ctr = counter-screen for PMP22 expression modulators: NanoLuc inhibition at Km | shares compounds with PMP22 txn prim | secreted NLuc enzyme, coelenterazine luminescence, Km conditions | Potency, µM (highest dose often 57.5 µM), actives largely listed as inhibitors | 690 compounds, 5% hits
# FLuc counter = counter-screen for PMP22 expression modulators: firefly luciferase inhibition | shares compounds with PMP22 txn prim | purified P. pyralis FLuc, luminescence, 10 min | Potency, µM (titrated, usually from 57.5 µM), actives largely listed as inhibitors | 690 tested, under 10 active | AID 1508640
# Target sequence (P08659 whole entry, looked up): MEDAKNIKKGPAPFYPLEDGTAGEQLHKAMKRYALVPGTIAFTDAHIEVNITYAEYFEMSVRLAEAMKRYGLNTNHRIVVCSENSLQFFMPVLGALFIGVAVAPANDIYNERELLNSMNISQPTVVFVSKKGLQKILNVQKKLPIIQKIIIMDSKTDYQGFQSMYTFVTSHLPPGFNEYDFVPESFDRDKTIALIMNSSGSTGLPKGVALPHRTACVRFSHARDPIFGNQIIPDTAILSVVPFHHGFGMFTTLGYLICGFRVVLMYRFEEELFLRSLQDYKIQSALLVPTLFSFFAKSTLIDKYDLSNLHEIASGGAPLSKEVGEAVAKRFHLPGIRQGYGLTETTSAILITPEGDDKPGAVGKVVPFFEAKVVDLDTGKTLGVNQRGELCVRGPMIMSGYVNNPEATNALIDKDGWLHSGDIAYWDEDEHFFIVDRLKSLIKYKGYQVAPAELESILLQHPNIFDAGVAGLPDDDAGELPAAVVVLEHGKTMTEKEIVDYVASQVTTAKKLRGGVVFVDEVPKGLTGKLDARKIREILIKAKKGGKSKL
# S16 viab conf = S16 Schwann cell cytotoxicity, confirmatory; S16 Schwann cells viability, CellTiter-Glo ATP luminescence, 24 h; Potency, µM (highest dose often 57.5 µM), actives largely listed as cytotoxic; shares compounds with PMP22 txn prim; 690 compounds, 7% hits; AID 1508641
# PMP22 txn conf = confirmation of modulators of PMP22 gene transcription in S16 cells. shares compounds with PMP22 txn prim. S16 Schwann cells Pmp22-F2sN, dual luciferase, 24 h. Potency, µM (doses to about 57.5 µM), hits mostly inhibitors. 690 compounds, 22% hits. AID 1508646; active = clear falling dose curves in both reporters; inconclusive = both reporters move, but less clearly or upward; inactive = either reporter flat; the % is the FLuc reporter signal
# PMP22 HiBiT cnf = confirmation of modulators of rat PMP22 protein expression; shares compounds with PMP22 txn prim; Potency, µM (doses to about 27.9 µM), actives largely listed as inhibitors; 95 tested, under 10 active; AID 1508647; S16 Schwann cells Pmp22-HiBiT, luminescence, 48 h
# Hits are given with their value; n = inactive; u = inconclusive; x = no result given. The list is not random: actives were taken first. Their share in the collection is about 3%. Unless noted, calls come from the whole dose curve; as a rule, active = well fitted curve in the direction sought with a large enough effect; inconclusive = small, poorly fitted or top-dose-only effect, or another doubt; inactive = no such curve, though single readings can be large; an effect the other way counts as inactive or inconclusive.
SMILES,OvCa metastasis,p53null 39C kill,pS6 MEF inh,p53null 32C kill,S16 F2sN tox,PMP22 txn prim,NLuc saturating,NLuc Km ctr,FLuc counter,S16 viab conf,PMP22 txn conf,others
O=S(=O)(NCc1ccc(F)cc1)c1ccc(N2CCCCS2(=O)=O)cc1,n,n,n,n,u,12µM,n,n,n,n,n,
CCN(CC)CCCNC(=O)c1ccc2c(c1)sc1nc(-c3ccc(C)cc3)cn12,u,n,n,n,u,10µM,u,u,15.3µM,15.3µM,14.5µM,
COc1ccc(N2CCN(S(=O)(=O)CCNC(=O)Cc3ccc(-c4ccccc4)cc3)CC2)cc1,n,n,n,n,n,10µM,n,n,n,n,n,
Cc1cnc(NC(=O)CSc2ncn(-c3ccccc3)n2)s1,x,n,x,n,x,x,x,x,x,x,x,
COc1cc(OC)c(C=CS(=O)(=O)Cc2ccc(OC)c(NCC(=O)O)c2)c(OC)c1,n,x,x,x,x,x,x,x,x,x,x,
O=C(CSc1c2c(nc3cc(Cl)ccc13)CCCC2)NCc1ccccc1Cl,u,u,n,n,u,u,x,x,x,x,x,
Cc1nc2cccnc2n1C1CCN(S(=O)(=O)c2ccc(C(C)C)cc2)CC1,n,n,n,n,u,17µM,n,n,n,n,n,
CCCCn1c(=O)c2oc3ccccc3c2n(CC(=O)Nc2ccc(CC)cc2)c1=O,n,n,n,n,n,14.2µM,n,n,n,n,u,
COc1ccccc1-c1cc(C(F)(F)F)nc(S(=O)(=O)CCCC(=O)Nc2ccccc2F)n1,u,u,16µM,u,u,8.9µM,u,u,n,u,6.9µM,PMP22 HiBiT cnf=n
COCCN1Cc2cccc(C(=O)Nc3ccc(Cl)cc3Cl)c2C1=O,n,n,n,n,n,18.9µM,u,u,n,n,n,
COc1ccc(C2CC(=O)N(CC(=O)Nc3cccc(C)c3C)c3ccccc3S2)cc1OC (stereo unspecified),n,n,n,n,n,12µM,u,u,n,n,n,
CCN(CC)CCN(C(=O)c1ccco1)c1nc2c(C)c(C)ccc2s1,n,n,n,n,n,u,x,x,x,x,x,
CCOC(=O)c1cc2c(=O)n3ccccc3nc2n(CC2CCCO2)c1=NC(=O)c1cccc(C(F)(F)F)c1 (stereo unspecified),n,n,n,n,n,4.9µM,n,u,n,n,u,
COc1cc2c(cc1-c1c(C)noc1C)ncc1[nH]c(=O)n([C@H](C)c3ccccn3)c12,n,x,x,x,x,x,x,x,x,x,x,
O=C(NCC(c1ccco1)S(=O)(=O)c1cccs1)c1ccc(Cl)cc1 (stereo unspecified),n,n,n,n,n,n,x,x,x,x,x,
